Cycloheximide cs: affects cycloheximide protein synthesis inhibition readout, counter-screen; cell reporter, cycloheximide protein synthesis inhibition counterscreen; max response, %; actives 12% (n = 300,000); in the data active = max response mostly above about 13%, no sharp cut-off; inactive = mostly below about 14%; note: read at 38.3 µM for the half of the compounds with a filed dose
NS1 inh: inhibitors of influenza NS1 protein function. Potency, µM (series often up to 46.1 µM). actives 0.4% (n = 270,000). AID 2326; calls by dose curve; note: actives are rising curves; nearly all actives have a fitted effect of over 50% in size
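Read-out: OD600 growth recovery of NS1-expressing budding yeast. Cells grown overnight at 30C in -URA glucose medium, washed, resuspended and diluted 1:100 in 2% galactose assay medium, pH 6.0. Same strain lacking NS1 served as positive control.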
LmPK inh: inhibitors of Leishmania mexicana pyruvate kinase | purified LmPK, Kinase-Glo ATP luminescence, 1 h | Potency, µM (series often up to 57.5 µM), actives largely listed as inhibitors | actives 0.37% (n = 290,000)
Target sequence (Q27686 whole entry, looked up): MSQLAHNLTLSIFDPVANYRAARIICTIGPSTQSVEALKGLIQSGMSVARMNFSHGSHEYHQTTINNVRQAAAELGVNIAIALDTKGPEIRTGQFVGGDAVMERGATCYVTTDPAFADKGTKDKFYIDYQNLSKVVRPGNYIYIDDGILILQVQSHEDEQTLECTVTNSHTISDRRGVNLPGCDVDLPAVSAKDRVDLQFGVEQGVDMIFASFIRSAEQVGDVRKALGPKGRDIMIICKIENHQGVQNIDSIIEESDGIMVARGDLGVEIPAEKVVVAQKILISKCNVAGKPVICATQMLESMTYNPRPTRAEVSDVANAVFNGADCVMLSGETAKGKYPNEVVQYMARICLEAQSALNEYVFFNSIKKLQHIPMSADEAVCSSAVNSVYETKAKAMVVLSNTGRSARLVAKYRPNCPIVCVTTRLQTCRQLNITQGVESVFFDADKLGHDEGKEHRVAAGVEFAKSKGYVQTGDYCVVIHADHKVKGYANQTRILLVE
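In 50 mM imidazole pH 7.2 with 7 mM MgCl2, LmPK (0.1 nM) turned over PEP (0.5 mM) and ADP (0.1 mM) for 1 h at room temperature. Luciferase read-out of ATP.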
FBPA Giardia inh: Giardia lamblia aldolase inhibition; A8B2U2; purified Giardia FBPA; Potency, µM (titrated, usually from 59.6 µM), most hits filed as inhibitors; actives 0.71% (n = 290,000); AID 2451; note: nearly all actives have a fitted effect of over 55% in size
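Giardia FBPA (40 nM reagent) was preincubated 10 min at RT with compound (up to 57.5 uM final), then substrate plus GAPDH/TPI/NAD/arsenate coupling system with diaphorase/resazurin was added; resorufin fluorescence (525/598 nm) was read after 20 min.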
Shiga toxin inh: inhibitors of Shiga toxin in Vero cells | Vero cells, Shiga toxin protein synthesis inhibition reporter | inhibition, % at 38.7 µM | actives 9.2% (n = 290,000) | AID 2315; in the data active = inhibition mostly above about 28%, no sharp cut-off; inactive = mostly below about 43%
A number is an active result; . = inactive; ? = inconclusive; / = not tested or not shown; + = active, no number. Most compounds without a hit are left out; they make up all but 14% or so of the library. Unless noted, calls come from the whole dose curve; as a rule, active = well fitted curve in the direction sought with a large enough effect; inconclusive = small, poorly fitted or top-dose-only effect, or another doubt; inactive = no such curve, though single readings can be large; an effect the other way counts as inactive or inconclusive.

SMILES	Cycloheximide cs	NS1 inh	LmPK inh	FBPA Giardia inh	Shiga toxin inh
CCOC(=O)c1cc(C(=O)Nc2ccccc2F)nn1C	37	.	.	.	72
Cc1cc(C(=O)OCC(=O)Nc2ccccc2F)c(C)o1	15	.	.	.	98
O=C(NCC(=O)N1CCN(Cc2ccccc2)CC1)c1ccc(Cl)cc1	17.6	.	.	.	.
Cn1c(N)c(C(=O)c2cc(-c3ccncc3)nc3ccccc23)c(=O)n(C)c1=O	.	/	.	.	.
NS(=O)(=O)c1ccc(N/C=C\C(=O)c2ccc(F)cc2)cc1	29.3	.	.	.	64.5
O=C(COc1ccccc1)Nc1ccc(Cl)cc1Cl	53	.	.	.	93
COC(=O)c1ccc(C(NC(=O)OCc2ccccc2)/C(=C/[C@@H](C)C(=O)N(C)Cc2cccnc2)c2cccnc2)cc1 (some centres undefined)	/	/	/	.	/
COc1ccc(NC(=O)CCS(=O)(=O)c2ccccc2)c(OC)c1	15	.	.	.	36
O=C(NCC(=O)N1CCN(c2ccccc2)CC1)c1ccccc1	11	.	.	.	53
COc1cc(OC)c2c(=O)c(-c3ccc4c(c3)OCO4)coc2c1	/	/	/	.	/
CC(C)CN(C)C(=O)CCc1nnc(Cc2cccc(C(F)(F)F)c2)o1	47	.	.	.	109
CS(=O)(=O)N1CCc2cc(C(=O)Nc3cccc([N+](=O)[O-])c3)ccc21	.	.	.	.	/
Cc1cnc(NC(=O)CC2CCCC2)s1	49	/	.	.	105
COc1ccc(S(=O)(=O)NCC2CCC(C(=O)NCc3ccc(F)cc3)CC2)cc1 (centres undefined)	.	.	.	.	.
Cc1cc(C(=O)NC(C)CCc2ccccc2)ccc1[N+](=O)[O-] (centres undefined)	18.2	.	.	.	/
COc1ccccc1OCCCn1cc(C#N)c2ccccc21	26.7	.	.	19.9µM	33.9
CN(C)C(=O)N1CCN(c2nc(-c3ccccc3)cs2)CC1	34.6	.	.	.	52.1
Cc1ccc(NC(=O)NCc2cccnc2)cc1C	.	.	.	/	.
O=C(c1cc(-c2ccc(Br)cc2)on1)N1CCCCCC1	35	.	.	.	80
COC(=O)/C=c1/sc2nc3ccccc3n2c1=O	.	.	.	.	.
NS(=O)(=O)OCCCc1ccccc1	.	.	.	.	.
C=CCn1c(SCC#N)nnc1-c1ccc2ncccc2c1	.	.	.	.	.
NC(=O)CC(NC(=O)c1ccc(Br)cc1)c1ccc(NC2CCCCCC2)c([N+](=O)[O-])c1 (centres undefined)	12	.	.	.	.
COc1ccc(C2CC(c3ccc4ccccc4c3OC(C)=O)=NN2C(C)=O)cc1 (centres undefined)	25	.	.	.	60
CCC(=O)Nc1cc(C(=O)OCC(=O)c2ccccc2)ccc1C	53	.	.	.	+
SMILES	Cycloheximide cs	NS1 inh	LmPK inh	FBPA Giardia inh	Shiga toxin inh
CCOC(=O)c1c(S(=O)(=O)N2CCCCCC2)c(C)n(C)c1C	.	.	.	.	.
COc1cc2ccccc2cc1C(=O)Nc1ccc(Cl)cn1	16	.	.	.	/
CC(C)C[C@H]1COC(c2ccc(Br)cc2)=N1	39	/	/	.	+
Cc1nn(-c2ccccc2)c(C)c1C(=O)OCC(N)=O	.	/	.	.	.
CCn1c(CCCOc2ccc(Cl)cc2Cl)n[nH]c1=S	21.2	.	.	.	56.8
O=C(N/N=C/C=C/c1ccco1)c1ccccc1Cl	.	/	.	.	.
Cc1ccc(S(=O)(=O)NC(=O)N(CCC#N)Cc2ccccc2)cc1	.	.	.	.	.
CC(C)C(=O)O/N=C(\N)c1ccccn1	.	.	.	.	.
Cc1cc(-c2cccs2)n[nH]1	.	.	.	.	.
COCc1cc(C)nc2sc(C(=O)N3CCCCC3)c(N)c12	.	.	.	.	.
Cc1ccc(NC(=O)COC(=O)Cc2cccs2)cc1S(=O)(=O)N1CCOCC1	.	.	.	/	.
CC(C)(C)C(=O)NC(=S)Nc1ccc(C(F)(F)F)cc1	43.2	.	.	.	61.4

Bioassay records from PubChem BioAssay.
